Publication PMC7862700, “An all-to-all approach to the identification of sequence-specific readers for epigenetic DNA modifications on cytosine”

How the values were obtained:
Experiment in all cases: DAPPL (digital affinity profiling via proximity ligation, sequencing); 10 mM Tris-HCl pH 7.5, 50 mM NaCl, 1 mM DTT, 4% glycerol, room temperature, 30 min; GST-TFs on glutathione beads, 16-mer random dsDNA library, 0.1% formaldehyde crosslink after washing; high values mean tight binding
FEV = biological target: T1, FEV (Homo sapiens, UniProt Q99581 1-238); conditions: protein: recombinant; tags: N-terminal GST; dsDNA, one strand shown
T1 sequence: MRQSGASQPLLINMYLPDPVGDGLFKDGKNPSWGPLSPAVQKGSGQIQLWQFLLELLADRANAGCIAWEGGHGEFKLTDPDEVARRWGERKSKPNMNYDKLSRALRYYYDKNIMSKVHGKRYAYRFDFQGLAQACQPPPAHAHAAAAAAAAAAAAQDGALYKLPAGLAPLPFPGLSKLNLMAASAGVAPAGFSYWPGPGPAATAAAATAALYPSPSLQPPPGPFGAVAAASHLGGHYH
How it was run: (§1)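 Pools of DNA-barcoded human transcription factors, expressed in yeast as GST fusions on glutathione beads and combined with a tag-only sample, were incubated with 200 nmole of a 16-mer random double-stranded DNA library. Incubation took 30 min at room temperature in Tris/NaCl/DTT/glycerol buffer and was followed by washing, 0.1% formaldehyde crosslinking, proximity ligation (BsaI/T4 ligase, 1 h, 37 °C), PCR amplification and sequencing on an Illumina NextSeq500. Binding signal is the ratio of a hexamer's read frequency for a factor to its frequency for the tag-only sample.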

ETV5 = ETV5 (Homo sapiens, UniProt P41161 1-510); conditions: protein: recombinant; tags: N-terminal GST; dsDNA, one strand shown
How it was run: as §1

HSF1 = HSF1 (Homo sapiens, UniProt Q00613 1-529); conditions: protein: recombinant; tags: N-terminal GST; chain copies: 3; dsDNA, one strand shown
How it was run: as §1

SPIC = biological target: T2, SPIC (Homo sapiens, UniProt Q8N5J4 1-248); conditions: protein: recombinant; tags: N-terminal GST; dsDNA, one strand shown
T2 sequence: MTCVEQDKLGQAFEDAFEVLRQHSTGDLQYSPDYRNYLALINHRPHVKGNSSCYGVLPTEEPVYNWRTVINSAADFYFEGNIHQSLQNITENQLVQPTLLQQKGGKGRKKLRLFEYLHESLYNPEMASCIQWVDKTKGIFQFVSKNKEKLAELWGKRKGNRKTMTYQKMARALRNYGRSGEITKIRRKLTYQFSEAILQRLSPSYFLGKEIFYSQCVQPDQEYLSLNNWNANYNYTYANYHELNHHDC
How it was run: as §1

ELF4 = ELF4 (Homo sapiens, UniProt Q99607 1-663); conditions: protein: recombinant; tags: N-terminal GST; dsDNA, one strand shown
How it was run: as §1

ELK4 = biological target: T3, ELK4 (Homo sapiens, UniProt P28324-2 1-405); conditions: protein: recombinant; tags: N-terminal GST; dsDNA, one strand shown
T3 sequence: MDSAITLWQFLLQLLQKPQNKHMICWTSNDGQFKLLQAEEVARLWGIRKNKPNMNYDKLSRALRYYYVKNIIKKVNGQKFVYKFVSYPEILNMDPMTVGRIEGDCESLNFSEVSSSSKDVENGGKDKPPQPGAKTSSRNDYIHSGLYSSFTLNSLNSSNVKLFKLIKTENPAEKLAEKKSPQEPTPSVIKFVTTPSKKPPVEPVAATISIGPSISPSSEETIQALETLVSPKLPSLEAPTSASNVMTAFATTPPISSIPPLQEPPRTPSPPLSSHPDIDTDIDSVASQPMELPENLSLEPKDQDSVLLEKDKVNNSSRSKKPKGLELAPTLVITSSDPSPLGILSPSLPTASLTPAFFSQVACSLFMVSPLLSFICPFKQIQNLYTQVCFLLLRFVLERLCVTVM
How it was run: as §1

ETV2 = biological target: T4, ETV2 (Homo sapiens, UniProt O00321 1-342); conditions: protein: recombinant; tags: N-terminal GST; dsDNA, one strand shown
T4 sequence: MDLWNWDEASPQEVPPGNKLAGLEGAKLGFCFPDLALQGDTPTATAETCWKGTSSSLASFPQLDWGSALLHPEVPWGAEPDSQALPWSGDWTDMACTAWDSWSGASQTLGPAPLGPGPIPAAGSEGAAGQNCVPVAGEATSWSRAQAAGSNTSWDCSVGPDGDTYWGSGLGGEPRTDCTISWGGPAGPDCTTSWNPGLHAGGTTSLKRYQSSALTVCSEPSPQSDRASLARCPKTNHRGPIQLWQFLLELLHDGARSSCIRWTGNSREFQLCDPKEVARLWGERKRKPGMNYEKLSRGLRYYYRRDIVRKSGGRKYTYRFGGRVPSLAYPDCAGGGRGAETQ
How it was run: as §1

ELF3 = biological target: T5, ELF3 (Homo sapiens, UniProt P78545 1-371); conditions: protein: recombinant; tags: N-terminal GST; dsDNA, one strand shown
T5 sequence: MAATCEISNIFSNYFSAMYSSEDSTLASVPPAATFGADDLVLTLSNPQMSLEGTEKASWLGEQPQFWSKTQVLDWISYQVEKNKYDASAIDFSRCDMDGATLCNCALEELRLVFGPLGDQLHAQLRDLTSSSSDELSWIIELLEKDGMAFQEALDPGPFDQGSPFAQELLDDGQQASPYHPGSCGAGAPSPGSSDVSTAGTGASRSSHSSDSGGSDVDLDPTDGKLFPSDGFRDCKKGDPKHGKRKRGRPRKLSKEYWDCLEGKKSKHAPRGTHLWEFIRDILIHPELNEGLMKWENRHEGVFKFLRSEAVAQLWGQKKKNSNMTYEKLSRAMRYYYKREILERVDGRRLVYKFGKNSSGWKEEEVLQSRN
How it was run: as §1

CRX = CRX (Homo sapiens, UniProt O43186 1-299); conditions: protein: recombinant; tags: N-terminal GST; dsDNA, one strand shown
How it was run: as §1

ETV1 = ETV1 (Homo sapiens, UniProt P50549 1-477); conditions: protein: recombinant; tags: N-terminal GST; dsDNA, one strand shown
How it was run: as §1

Sequence of ETV5 (P41161 whole entry): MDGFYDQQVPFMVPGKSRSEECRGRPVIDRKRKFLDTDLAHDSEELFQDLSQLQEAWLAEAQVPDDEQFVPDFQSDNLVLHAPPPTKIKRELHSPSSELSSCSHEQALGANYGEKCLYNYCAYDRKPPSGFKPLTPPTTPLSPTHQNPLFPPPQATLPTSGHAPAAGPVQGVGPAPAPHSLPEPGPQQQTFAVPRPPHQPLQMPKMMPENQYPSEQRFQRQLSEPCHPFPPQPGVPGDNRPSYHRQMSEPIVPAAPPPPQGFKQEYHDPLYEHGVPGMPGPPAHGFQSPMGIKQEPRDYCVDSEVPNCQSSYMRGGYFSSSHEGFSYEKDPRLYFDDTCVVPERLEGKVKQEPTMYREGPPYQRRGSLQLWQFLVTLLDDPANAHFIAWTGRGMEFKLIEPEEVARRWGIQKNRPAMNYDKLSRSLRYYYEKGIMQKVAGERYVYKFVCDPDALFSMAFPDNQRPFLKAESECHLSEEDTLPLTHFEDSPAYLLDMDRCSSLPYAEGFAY
Sequence of CRX (O43186 whole entry): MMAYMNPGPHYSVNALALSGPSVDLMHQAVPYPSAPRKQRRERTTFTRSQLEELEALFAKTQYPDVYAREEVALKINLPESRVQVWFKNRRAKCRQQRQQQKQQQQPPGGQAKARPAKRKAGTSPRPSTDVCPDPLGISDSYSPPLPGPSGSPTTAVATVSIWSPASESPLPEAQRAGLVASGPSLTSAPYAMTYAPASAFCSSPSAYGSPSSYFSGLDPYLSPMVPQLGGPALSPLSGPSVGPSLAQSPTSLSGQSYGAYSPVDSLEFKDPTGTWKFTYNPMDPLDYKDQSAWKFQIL
Sequence of HSF1 (Q00613 whole entry): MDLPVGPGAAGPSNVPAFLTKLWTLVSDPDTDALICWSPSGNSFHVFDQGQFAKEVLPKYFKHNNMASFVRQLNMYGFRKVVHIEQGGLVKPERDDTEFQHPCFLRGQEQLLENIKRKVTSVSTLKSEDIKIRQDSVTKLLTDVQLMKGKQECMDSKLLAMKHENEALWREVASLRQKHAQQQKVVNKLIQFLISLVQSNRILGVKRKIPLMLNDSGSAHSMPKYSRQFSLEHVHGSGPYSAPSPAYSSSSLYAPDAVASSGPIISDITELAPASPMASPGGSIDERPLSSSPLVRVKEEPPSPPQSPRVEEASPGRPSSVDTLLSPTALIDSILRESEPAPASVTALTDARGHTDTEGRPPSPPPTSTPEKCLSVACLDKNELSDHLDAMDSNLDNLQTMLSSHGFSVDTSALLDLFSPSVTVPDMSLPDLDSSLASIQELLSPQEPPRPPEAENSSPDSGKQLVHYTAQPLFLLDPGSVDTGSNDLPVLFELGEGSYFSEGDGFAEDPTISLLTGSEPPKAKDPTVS
Sequence of ETV1 (P50549 whole entry): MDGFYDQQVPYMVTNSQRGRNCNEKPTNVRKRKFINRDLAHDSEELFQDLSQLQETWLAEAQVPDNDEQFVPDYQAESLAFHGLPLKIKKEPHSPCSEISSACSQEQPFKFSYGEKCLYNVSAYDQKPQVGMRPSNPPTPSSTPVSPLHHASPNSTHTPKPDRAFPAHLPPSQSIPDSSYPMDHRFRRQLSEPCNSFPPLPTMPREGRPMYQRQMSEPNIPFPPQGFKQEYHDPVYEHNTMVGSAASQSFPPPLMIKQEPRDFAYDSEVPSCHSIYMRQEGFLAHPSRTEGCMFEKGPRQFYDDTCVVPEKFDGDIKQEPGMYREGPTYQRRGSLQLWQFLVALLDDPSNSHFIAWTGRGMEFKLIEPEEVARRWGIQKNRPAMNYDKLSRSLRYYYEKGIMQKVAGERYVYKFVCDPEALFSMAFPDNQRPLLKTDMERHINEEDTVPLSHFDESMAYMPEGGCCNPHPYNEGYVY
Sequence of ELF4 (Q99607 whole entry): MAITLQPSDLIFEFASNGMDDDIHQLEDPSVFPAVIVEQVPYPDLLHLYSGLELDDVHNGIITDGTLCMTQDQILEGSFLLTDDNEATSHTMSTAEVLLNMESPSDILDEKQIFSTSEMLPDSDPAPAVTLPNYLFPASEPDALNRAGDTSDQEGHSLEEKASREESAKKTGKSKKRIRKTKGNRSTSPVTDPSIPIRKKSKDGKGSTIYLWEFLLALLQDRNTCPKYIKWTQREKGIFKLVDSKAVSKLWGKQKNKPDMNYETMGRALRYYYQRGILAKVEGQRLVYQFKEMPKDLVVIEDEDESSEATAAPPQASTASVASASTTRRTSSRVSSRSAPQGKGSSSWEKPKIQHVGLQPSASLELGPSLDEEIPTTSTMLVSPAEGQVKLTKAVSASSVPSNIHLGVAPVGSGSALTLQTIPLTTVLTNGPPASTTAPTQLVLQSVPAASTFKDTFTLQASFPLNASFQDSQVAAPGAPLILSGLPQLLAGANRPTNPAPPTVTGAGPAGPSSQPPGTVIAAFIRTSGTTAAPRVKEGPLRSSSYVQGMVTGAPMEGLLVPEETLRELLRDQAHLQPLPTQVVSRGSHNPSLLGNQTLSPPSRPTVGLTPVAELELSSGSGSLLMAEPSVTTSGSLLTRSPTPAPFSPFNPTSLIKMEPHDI

Row | Sequence | binding signal (FEV) | binding signal (ETV5) | binding signal (HSF1) | binding signal (SPIC) | binding signal (ELF4) | binding signal (ELK4) | binding signal (ETV2) | binding signal (ELF3) | binding signal (CRX) | binding signal (ETV1)
1 | CATTTG | 1.21 fold enrichment (6-mer frequency, TF over GST control) | 1.24 fold enrichment (6-mer frequency, TF over GST control) | 1.13 fold enrichment (6-mer frequency, TF over GST control) | 1.15 fold enrichment (6-mer frequency, TF over GST control) | 1.26 fold enrichment (6-mer frequency, TF over GST control) | 1.26 fold enrichment (6-mer frequency, TF over GST control) | 1.29 fold enrichment (6-mer frequency, TF over GST control) | 1.49 fold enrichment (6-mer frequency, TF over GST control) | 1.07 fold enrichment (6-mer frequency, TF over GST control) | 1.32 fold enrichment (6-mer frequency, TF over GST control)
2 | CTTCAT | 1.46 fold enrichment (6-mer frequency, TF over GST control) | 1.49 fold enrichment (6-mer frequency, TF over GST control) | 1.34 fold enrichment (6-mer frequency, TF over GST control) | 1.36 fold enrichment (6-mer frequency, TF over GST control) | 1.4 fold enrichment (6-mer frequency, TF over GST control) | 1.53 fold enrichment (6-mer frequency, TF over GST control) | 1.39 fold enrichment (6-mer frequency, TF over GST control) | 1.56 fold enrichment (6-mer frequency, TF over GST control) | 1.3 fold enrichment (6-mer frequency, TF over GST control) | 1.5 fold enrichment (6-mer frequency, TF over GST control)
3 | TCTAAA | 1.15 fold enrichment (6-mer frequency, TF over GST control) | 1.15 fold enrichment (6-mer frequency, TF over GST control) | 1.46 fold enrichment (6-mer frequency, TF over GST control) | 1.46 fold enrichment (6-mer frequency, TF over GST control) | 1.27 fold enrichment (6-mer frequency, TF over GST control) | 1.3 fold enrichment (6-mer frequency, TF over GST control) | 1.27 fold enrichment (6-mer frequency, TF over GST control) | 1.14 fold enrichment (6-mer frequency, TF over GST control) | 1.6 fold enrichment (6-mer frequency, TF over GST control) | 1.16 fold enrichment (6-mer frequency, TF over GST control)
4 | TTCGAA | 1.13 fold enrichment (6-mer frequency, TF over GST control) | 1.18 fold enrichment (6-mer frequency, TF over GST control) | 1.93 fold enrichment (6-mer frequency, TF over GST control) | 1.18 fold enrichment (6-mer frequency, TF over GST control) | 1.26 fold enrichment (6-mer frequency, TF over GST control) | 1.2 fold enrichment (6-mer frequency, TF over GST control) | 1.16 fold enrichment (6-mer frequency, TF over GST control) | 1.24 fold enrichment (6-mer frequency, TF over GST control) | 1.3 fold enrichment (6-mer frequency, TF over GST control) | 1.1 fold enrichment (6-mer frequency, TF over GST control)
5 | TTGTGC | 1.18 fold enrichment (6-mer frequency, TF over GST control) | 1.17 fold enrichment (6-mer frequency, TF over GST control) | 1.07 fold enrichment (6-mer frequency, TF over GST control) | 1.37 fold enrichment (6-mer frequency, TF over GST control) | 1.13 fold enrichment (6-mer frequency, TF over GST control) | 1.23 fold enrichment (6-mer frequency, TF over GST control) | 1.23 fold enrichment (6-mer frequency, TF over GST control) | 1.24 fold enrichment (6-mer frequency, TF over GST control) | 1.09 fold enrichment (6-mer frequency, TF over GST control) | 1.09 fold enrichment (6-mer frequency, TF over GST control)
6 | TCGCTC | 1.23 fold enrichment (6-mer frequency, TF over GST control) | 1.24 fold enrichment (6-mer frequency, TF over GST control) | 1.25 fold enrichment (6-mer frequency, TF over GST control) | 1.24 fold enrichment (6-mer frequency, TF over GST control) | 1.31 fold enrichment (6-mer frequency, TF over GST control) | 1.29 fold enrichment (6-mer frequency, TF over GST control) | 1.22 fold enrichment (6-mer frequency, TF over GST control) | 1.4 fold enrichment (6-mer frequency, TF over GST control) | 1.12 fold enrichment (6-mer frequency, TF over GST control) | 1.38 fold enrichment (6-mer frequency, TF over GST control)
7 | TCGATT | 1.02 fold enrichment (6-mer frequency, TF over GST control) | 1.12 fold enrichment (6-mer frequency, TF over GST control) | 1.48 fold enrichment (6-mer frequency, TF over GST control) | 1.2 fold enrichment (6-mer frequency, TF over GST control) | 1.19 fold enrichment (6-mer frequency, TF over GST control) | 1.14 fold enrichment (6-mer frequency, TF over GST control) | 1.04 fold enrichment (6-mer frequency, TF over GST control) | 1.1 fold enrichment (6-mer frequency, TF over GST control) | 1.37 fold enrichment (6-mer frequency, TF over GST control) | 1.14 fold enrichment (6-mer frequency, TF over GST control)
